This is part of a sample that, as a whole, favours compounds with a hit. Of some 83,000 tested, about 20% had one in any assay.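 Step 1: grow cells in 96-well plates. Step 2: add test compound at a single concentration. Step 3: incubate 48 h. Step 4: record percent growth.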 A number with no mark means an inactive call. The source made the active and inactive calls. Rule for the calls: active = growth percent below 10; inactive = the rest.
Experiments:
Experiment in all cases: NCI-60 one-dose screen, 48 h (100 = growth as untreated, 0 = no growth, -100 = all killed)
Conditions in all cases: 10 µM unless noted
SR leukemia = test system: SR leukemia
RPMI-8226 leukemia = test system: RPMI-8226 leukemia
OVCAR-8 ovarian = test system: OVCAR-8 ovarian
OVCAR-5 ovarian = test system: OVCAR-5 ovarian
OVCAR-4 ovarian = test system: OVCAR-4 ovarian
SK-OV-3 ovarian = test system: SK-OV-3 ovarian
IGROV1 ovarian = test system: IGROV1 ovarian
OVCAR-3 ovarian = test system: OVCAR-3 ovarian
HS 578T breast = test system: HS 578T breast
NCI/ADR-RES ovarian = test system: NCI/ADR-RES ovarian
T-47D breast = test system: T-47D breast
BT-549 breast = test system: BT-549 breast
MDA-MB-435 melanoma = test system: MDA-MB-435 melanoma
SW-620 colon = test system: SW-620 colon
MCF7 breast = test system: MCF7 breast
HCT-116 colon = test system: HCT-116 colon
HCC-2998 colon = test system: HCC-2998 colon
KM12 colon = test system: KM12 colon

SMILES	growth (SR leukemia)	growth (RPMI-8226 leukemia)	growth (OVCAR-8 ovarian)	growth (OVCAR-5 ovarian)	growth (OVCAR-4 ovarian)	growth (SK-OV-3 ovarian)	growth (IGROV1 ovarian)	growth (OVCAR-3 ovarian)	growth (HS 578T breast)	growth (NCI/ADR-RES ovarian)	growth (T-47D breast)	growth (BT-549 breast)	growth (MDA-MB-435 melanoma)	growth (SW-620 colon)	growth (MCF7 breast)	growth (HCT-116 colon)	growth (HCC-2998 colon)	growth (KM12 colon)
CCCCCCCCCCCCNC(=O)[C@H]1CSC(c2ccc(OC)c(F)c2)N1 (stereo partly specified)	-50.9% (active)	-53.3% (active)	-51.1% (active)	-98.6% (active)	-96.6% (active)	-98.1% (active)	-76% (active)	-91.9% (active)	-49.6% (active)	-60.4% (active)	-68.9% (active)	-84.3% (active)	-92% (active)	-70.4% (active)	-68.1% (active)	-88.7% (active)	-83.6% (active)	-84.6% (active)
CNC(=O)c1cc(Oc2ccc3nc(NC(=O)Nc4ccc(N5CCC(N(C)C)CC5)cc4)sc3c2)ccn1	0.621% (active)	74.2%	89.3%	114%	80.7%	102%	89%	90.1%	80.9%	110%	78.1%	98.7%	98.8%	71.6%	67.7%	39%	95.4%	60.4%
C=C1CC2(OC1=O)C(=O)N(CCCCCCCN1C(=O)C3(CC(=C)C(=O)O3)c3ccccc31)c1ccccc12 (stereo unspecified)	3.28% (active)	-28.1% (active)	9.09% (active)	45.1%	10.2%	112%	10.5%	3.44% (active)	62.3%	32.6%	22.5%	35.2%	6.35% (active)	-49.8% (active)	-4.01% (active)	-21.8% (active)	82.5%	73.6%
O=C(CN1CCN(c2cc3c(cc2F)c(=O)c(C(=O)O)cn3C2CC2)CC1)Nc1nc(-c2ccc(Cl)cc2)cs1	29.3%	1.14% (active)	13.2%	51.7%	67.7%	21.1%	38.6%	14.2%	32.2%	56.9%	40.2%	26.3%	25.2%	26.2%	23.5%	13.7%	29.8%	21.8%
COc1ccc(-n2cc(-c3ccccc3)c3c(SCC(=O)N/N=C/c4ccc([N+](=O)[O-])cc4)ncnc32)cc1	108%	108%	103%	99.2%	102%	109%	108%	105%	105%	91.3%	98.7%	97.8%	109%	103%	92.5%	105%	97.7%	101%
COc1ccc(C/C(C)=C(\c2ccc(OCCN3CCCCCC3)cc2)c2ccc(OC(=O)C3CCCCC3)cc2)cc1	3.43% (active)	40.1%	68.9%	81.9%	71.7%	77.8%	52.3%	63.5%	51.6%	73.5%	38.1%	83.7%	68.8%	64.8%	29.3%	38.5%	56.9%	63.1%
COc1cc(OC)c(/C=C/C(=O)c2c(OC)cc(OC)cc2OC)c(OC)c1	-11.9% (active)	-6.66% (active)	17.6%	29.1%	47.6%	24.7%	30.1%	6.92% (active)	52.6%	12.3%	13%	33.4%	-34.8% (active)	8.71% (active)	19.5%	8.7% (active)	30.3%	9.29% (active)
CCC(C)[C@@H]1NC(=O)[C@@H]2CCCN2C(=O)[C@H](Cc2ccccc2)NC(=O)[C@@H]2CCCN2C(=O)[C@H](Cc2ccccc2)NC(=O)[C@@H]2CCCN2C(=O)[C@H](Cc2ccccc2)NC1=O (stereo partly specified)	83.7%	85.7%	113%	105%	106%	103%	120%	126%	106%	112%	98.9%	109%	112%	105%	87.5%	113%	106%	121%
CN1/C(=C\C=C\C2=[N+](C)c3ccccc3C2(C)C)C(C)(C)c2ccccc21	-32.8% (active)	-8.69% (active)	1.34% (active)	20.9%	10.5%	-2.66% (active)	2.4% (active)	2.1% (active)	23.4%	14.3%	-9.24% (active)	-17.7% (active)	-48.9% (active)	8.18% (active)	-2.53% (active)	0.854% (active)	-60.8% (active)	-64.9% (active)
COc1cccc(NC(=O)c2sc3nc4c(cc3c2N)CN(Cc2ccccc2)CC4)c1	28.8%	72.7%	47%	85.3%	20.5%	36.9%	44.2%	36.4%	20.8%	63.2%	66.1%	65.5%	4.27% (active)	54.4%	49.5%	58.1%	77.3%	48.2%
C[C@]12C[C@@H](c3ccoc3)OC(=O)[C@@H]1CC[C@]1(C)[C@@H]2CC[C@@H](O)[C@]1(C)O	74.5%	101%	104%	137%	128%	105%	102%	112%	81.1%	104%	82.6%	106%	57.4%	63.2%	108%	90.5%	95.8%	102%
COc1cccc(/C=C\C(=O)c2ccccc2)c1	47.5%	6.17% (active)	81.4%	94.7%	47.4%	107%	2.47% (active)	-4.31% (active)	85.8%	88%	56.5%	97.4%	72.9%	15%	11.5%	16.2%	104%	8.52% (active)
CC(=O)Oc1cc2cnc3c4cc(OC(C)=O)c(OC(C)=O)cc4ccc3c2cc1OC(C)=O	-8.28% (active)	12.8%	-22.1% (active)	54.6%	-4.13% (active)	26.9%	-12.8% (active)	-3.27% (active)	28.1%	13.3%	14.7%	26.8%	23.3%	24.8%	6.96% (active)	5.17% (active)	45.7%	22.8%
O=c1c2cccc3c(Nc4c(F)cccc4F)ccc(c32)c2nc3ccccc3n12	21.5%	75.4%	92.9%	99.5%	82.9%	89.1%	53.4%	91.5%	110%	95.4%	52.7%	98.7%	111%	102%	20.4%	98.4%	72.7%	78.9%
CCOC(=O)c1ccc2c(c1)nc(/C=C/c1ccc(Cl)cc1)n2-c1cc(C(C)(C)C)[nH]n1	52.2%	52.3%	38.5%	110%	38.3%	43.3%	15.4%	22.2%	51.3%	68%	56.2%	57.4%	62.7%	64.9%	42.4%	52%	88.4%	54%
C=C1CC[C@@H]2[C@](C)(COC(C)=O)[C@H](OC(C)=O)CC[C@@]2(C)[C@@H]1CC(NCc1ccc(F)cc1)C1=CCOC1=O (stereo partly specified)	7.69% (active)	1.27% (active)	18.6%	99%	30.9%	94.3%	48.3%	23.7%	72.5%	28.3%	26.6%	28.7%	32.7%	32%	16.6%	33.7%	89.3%	46.5%
CCCCCCCCCC(=O)Oc1ccc(/C(=C(/C)c2ccccc2)c2ccc(OCCN3CCCC3)cc2)cc1	-25.7% (active)	-21.8% (active)	54.5%	54.4%	32.6%	33.9%	44.6%	42.9%	11.9%	28%	3.1% (active)	24.5%	-59% (active)	-21.9% (active)	-14.1% (active)	15.8%	-11.2% (active)	15.2%

From PubChem BioAssay (NCI)
